# Assay outcomes (PubChem BioAssay)
# ELG1 DNA repair – inhibitors of ELG1-dependent DNA repair in HEK293T cells; HEK293T ELG1-luciferase reporter, luminescence, 16 h; DNA damage induced by 5-fluorouridine; Potency, µM (top dose mostly 46.1 µM), inactives show at the highest dose activity change, negative = inhibition, usual class: inhibitors; 2.3% of 330,000 active; also: potency is read from the fitted curve at half-maximal effect; nearly all actives have a fitted effect of over 55% in size
#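 DMSO vehicle served as the neutral condition. Each well held 2,000 cells given 5-fluorouridine plus compound; after 16 hr at 37 °C/5% CO2, ONE-Glo was added and luciferase measured 30 min later.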
# HT1080 IDH1KD tx – kills HT-1080 cells with IDH1 knockdown; HT-1080 IDH1 knockdown viability, ATP luminescence, 48 h; Potency, µM (titrated, usually from 46.1 µM), for the others: top-dose activity, negative = toxicity, usual class: cytotoxic; 2% of 360,000 active; AID 686971;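 also: potency is read from the fitted curve at half-maximal effect; 0% = DMSO wells and -100% = cell-free medium wells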
#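 HT-1080-IDH1KD cells (IDH1 knocked down), 750/well in RPMI with 5% FBS, treated with compound 48 h at 37 degrees C. Viability by CellTiter-Glo luminescence, normalised to DMSO and no-cell wells; concentration-response curves classed.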
# TDP1 cell noCPT – qHTS for Inhibitors of human tyrosyl-DNA phosphodiesterase 1 (TDP1): qHTS in cells in absence of CPT; 15% of 420,000 active; Potency, µM (titrated, usually from 46.2 µM), for inactives: at the highest dose activity change, negative = growth inhibition, actives largely listed as inhibitors; DT40 Tdp1-/- hTDP1 cells, no CPT, ATP luminescence, 48 h; also: potency is read from the fitted curve at half-maximal effect; nearly all actives have a fitted effect of over 55% in size
#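 Readout: luminescence from CellTiter-Glo after 30 min in the dark at RT. Cells: DT40 Tdp1-/- with stable hTDP1, 400/well. Exposure: compounds alone, ≥48 hr, 37 °C.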
# TDP1 cell CPT – DT40-hTDP1 cell growth loss with CPT. Potency, µM (highest dose often 46.2 µM), without a hit: top-dose activity change, negative = growth inhibition, most hits filed as inhibitors. 12% of 420,000 active. chicken DT40 Tdp1-/-;hTDP1 cells + 20 nM CPT, ATP luminescence, 48 h; also: potency is read from the fitted curve at half-maximal effect; nearly all actives have a fitted effect of over 55% in size
#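 Chicken DT40 Tdp1-/- cells complemented with human TDP1, 400 cells/well, exposed to compounds plus 20 nM camptothecin for at least 48 h at 37 C; viability read as ATP content by CellTiter-Glo luminescence.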
# IL1B secr inh – inhibitors of inflammasome signaling (IL-1 beta secretion); THP-1 LPS/ATP IL-1B secretion, AlphaLISA, 16 h; active compounds read low; activity change, % at 57.5 µM; 4.7% of 360,000 active; AID 743279; in the data active = activity change below about -50%; inconclusive = mostly about -30% to -49%
#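 Secreted IL-1B measured by AlphaLISA bead assay after 16 h compound exposure of THP-1 cells; compounds (final up to 57.5 uM) added 1 h before LPS (250 ng/mL) and ATP (1.25 mM) stimulation; lower signal means less secretion.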
# HT1080NT lethal – kills 2HG-producing HT-1080-NT fibrosarcoma cells; HT-1080-NT fibrosarcoma viability, CellTiter-Glo ATP luminescence, 48 h; Potency, µM (doses to about 46.1 µM), inactives show at the top dose activity, negative = less viability, actives largely listed as cytotoxic; 1.6% of 360,000 active;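 also: NT is the 2HG producing partner of a matched IDH1 knockdown line; potency is read from the fitted curve at half-maximal effect; 0% = DMSO-treated cells and -100% = media-only wells without cells; nearly all actives have a fitted effect of over 55% in size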
#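 Fibrosarcoma NT cells, 750 per well in 5% FBS RPMI, were exposed to compound for 48 hours. Viability: CellTiter-Glo luminescence.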
# Starred values were filed as active, the others as inactive; ? = inconclusive; · = no result shown; ! = a repeat was not active. An excerpt weighted towards active compounds, which were near 19% of everything screened. Unless noted, calls follow the shape of the dose curve; as a rule, active = well fitted curve in the direction sought with a large enough effect; inconclusive = small, poorly fitted or top-dose-only effect, or another doubt; inactive = no such curve, though single readings can be large; an effect the other way counts as inactive or inconclusive. Unless noted, % is scaled to controls: 0 for no effect and ±100 for the full control effect.
SMILES,ELG1 DNA repair,HT1080 IDH1KD tx,TDP1 cell noCPT,TDP1 cell CPT,IL1B secr inh,HT1080NT lethal
Cc1ccc2ccc3ccc(C)nc3c2n1,-8%,?,0.15µM*,0.016µM*,63,0.0058µM*
C[C@H]1CN([C@@H](C)CO)C(=O)c2cc(Br)cnc2O[C@H]1CN(C)C(=O)C1CC1,·,8%,15%,6%,20,22%
Cc1ccc2c(c1)N(C(=O)N1CCC(C(=O)NCc3ccccc3F)CC1)CC(C)O2 (stereo not drawn),·,·,18µM*,?,·,·
O=C(CC(=O)NCc1ccc(Cl)cc1)NCc1ccccc1,17%,4%,2%,0%,12,-2%
Cc1ccc(NC(=S)NCc2ccc(F)cc2)c(C)c1,-7%,1%,-20%,-15%,-23,0%
CCCn1c(=O)c2sccc2n2c(CCCC(=O)N3CCN(c4cccc(Cl)c4)CC3)nnc12,·,·,12µM*,?,·,·
O=C(NN1c2ccccc2CCc2ccccc21)c1ccccc1Br,-3%,-19%,?,21µM*,7,-1%
CCN(CC)CCCCCCCCOC(=O)c1cc(OC)c(OC)c(OC)c1,?,?,22µM*!,?,-14,-25%
COc1cccc(CNC(=O)CSc2ncc(S(=O)(=O)c3ccc(Br)cc3)c(=O)[nH]2)c1,·,·,16%,-3%,·,·
COc1cccc(C(=O)N2[C@H](COCc3ccccc3)C=CS2(=O)=O)c1,·,-28%,?,?,-29,4%
Cn1c(N)c(NC(=S)NC2CCCCC2)c(=O)n(C)c1=O,·,21%,-12%,1%,-2,18%
COc1ccccc1C(=O)NCCC(=O)N(C)CC(=O)Nc1ccc(N2CCOCC2)cc1,11%,5%,-4%,-3%,-7,8%
Cc1oc2c(c1C(=O)N1CCC(C)CC1)C(=O)c1ccccc1C2=O,?,23µM*,12µM*,7.3µM*,152,21µM*
Cc1nnc(-c2cccc(Br)c2)c2cn(-c3cccc(Br)c3)nc12,?,-28%,16µM*,?,0,-11%
COC(=O)c1cc(=O)c2ccc(OC)cc2o1,0%,0%,1%,-2%,14,6%
O=[N+]([O-])c1ccc(N2CCN(S(=O)(=O)c3ccccc3)CC2)c2cccnc12,?,-10%,?,?,25,-20%
CC(C)Nc1ccc(-c2nc(-c3ccccn3)no2)cc1[N+](=O)[O-],·,·,-1%,-4%,·,·
O=C(NCC1CC1)Nc1ccccc1,?,6%,-23%,3%,-8,21%
COc1cc(C(=O)Nc2ccc3oc(-c4cccnc4)nc3c2)cc(OC)c1OC,23µM*,14%,21µM*,5.6µM*,-3,-4%
CC(C)(C)S(=O)(=O)N1C[C@H]2CC/C=C\C/C=C\2[C@@H]1CCO,·,1%,13µM*,21µM*,24,7%
N#C/C(=C\c1ccc(-c2ccc(Br)cc2)o1)C(=O)NCCc1c[nH]c2ccccc12,?,-27%,?,?,-61*,-24%
CSCC(C)N1CCC(CO)(CCCc2ccccc2)CC1 (stereo not drawn),-1%,-2%,-24%,2%,9,-16%
Cn1nc(C(C)(C)C)cc1C(=O)N1CCCC(c2cc(C(=O)Nc3ccccc3Cl)no2)C1 (stereo not drawn),·,-20%,23µM*,?,-20,-16%
